Test results published in PubChem BioAssay (EPA / NIEHS).
The source holds several records for some structures; these can differ, active in one and inactive in another. Activity calls are given as the source filed them. Rule for the calls: active = hit-call score of the fitted dose curve at least 0.9, where 1 is the maximum; inactive = score below 0.9.

test: ATG_TA_CIS: Attagene CIS-FACTORIAL HepG2 Assay for human TA Basal Promoter (AID 2282964); details: HepG2 Attagene CIS-factorial TA basal promoter reporter; actives raise or lower the signal
In short: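 Transient MRTU transfection of HepG2 preceded 24 h compound exposure. Reporter mRNA levels were then read by RT-PCR with capillary electrophoresis, and this background-control endpoint was fitted bidirectionally to DMSO.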

Compound	outcome	AC50
O=C(O)C(F)(OC(F)(F)C(F)(OC(F)(F)C(F)(OC(F)(F)C(F)(F)C(F)(F)F)C(F)(F)F)C(F)(F)F)C(F)(F)F (stereo not given)	inactive	–
O=C(O)C(F)(F)C(F)(F)C(F)(F)C(F)(F)C(F)(F)C(F)(F)C(F)(F)C(F)(F)Cl	inactive	50 µM (active)
c1ccc(-c2ccccc2-c2ccccc2)cc1	inactive	–
CNC(=S)NC	inactive	–
OCCCC(F)(F)C(F)(F)C(F)(F)C(F)(F)C(F)(F)C(F)(F)C(F)(F)F	inactive	–
CCN(CC)c1ccc2c(C)cc(=O)oc2c1	inactive	–
O=C(O)C(F)(F)C(F)(F)C(F)(F)C(F)(F)C(F)(F)C(F)(F)C(F)(F)C(F)(F)C(F)(F)C(F)(F)C(F)(F)C(F)(F)C(F)(F)F	inactive	–
FC(F)(F)C(F)(F)C(F)(F)C(F)(F)CCI	inactive	–
Cc1ccc(S(=O)(=O)NCl)cc1	inactive	–
C=CC(=O)OCC(F)(F)C(F)(F)C(F)(F)C(F)(F)C(F)(F)C(F)(F)C(F)(F)F	inactive	–
C#C[C@]1(O)CC[C@H]2[C@@H]3CCc4cc(OC)ccc4[C@H]3CC[C@@]21C	inactive	–
O=C(O)C(F)(F)C(F)(F)OC(F)(F)F	inactive	–
CCCCCCCCCCCCCCCC[N+](C)(C)Cc1ccccc1	inactive	–
CCO[Si](CCC(F)(F)C(F)(F)C(F)(F)C(F)(F)C(F)(F)C(F)(F)F)(OCC)OCC	inactive	–
c1ccc(B(c2ccccc2)c2ccccc2)cc1	inactive	–
C=C(C)C(=O)OCCC(F)(F)C(F)(F)C(F)(F)C(F)(F)C(F)(C(F)(F)F)C(F)(F)F	inactive	–
COC(=O)C1CCC(C(=O)OC)CC1 (stereo not given)	inactive	–

Compound	outcome	AC50
CC(C)OC(=O)c1ccccc1C(=O)OC(C)C	inactive	–
CCCCCCC(C)OC(=O)CCCCC(=O)OC(C)CCCCCC (stereo not given)	inactive	–
C=CC(F)(F)C(F)(F)C(F)(F)C(F)(F)C(F)(F)C(F)(F)C(F)(F)C(F)(F)F	inactive	–
C(=C(c1ccccc1)c1ccccc1)c1ccccc1	inactive	–
O=C(O)C(F)(F)C(F)(F)C(F)(F)F	inactive	–
OC[C@@H](O)[C@@H](O)[C@H](O)[C@@H](O)CO	inactive	–
O=C(OCCOCCOCCOC(=O)c1ccccc1)c1ccccc1	inactive	–
OCC(F)(F)C(F)(F)C(F)(F)F	inactive	–
O=C(CC(=O)C(F)(F)C(F)(F)F)C(F)(F)F	inactive	–
Oc1ccc(Nc2ccccc2)cc1	–	58.1 µM (active)
COC(=O)CCC(F)(F)C(F)(F)C(F)(F)C(F)(F)F	inactive	–
CCCCCCCOC(=O)c1ccccc1C(=O)OCCCCCCC	inactive	–
OCC(F)(F)C(F)(F)C(F)(F)C(F)(F)C(F)(F)C(F)F	inactive	–
FC(F)(F)C(F)(F)C(F)(F)C(F)(F)C(F)(F)C(F)(F)CC1CO1 (stereo not given)	inactive	–
CC/C=C\CCOC(=O)c1ccccc1	inactive	–
CS(C)(=O)=O	inactive	–
C=CC(F)(F)C(F)(F)C(F)(F)C(F)(F)C(F)(F)C(F)(F)C(F)(F)C(F)(F)C=C	inactive	–
